Source: PubChem BioAssay
Compounds with a hit are over-represented: about 4% of the library has one in this group of screens.
Mtb FBA inh: inhibits M. tuberculosis FBA enzyme | P9WQA3 | purified M. tuberculosis FBA, fluorescence read-out | inhibition, % at 1 µM | 360,000 compounds, 2.3% hits | AID 588726; in the data active means inhibition above about 27%
Rv3671c protease: inhibits the M. tuberculosis serine protease Rv3671c | 320,000 compounds, 0.048% hits | AID 2606 | P9WHR9 | inhibition, % at 5.96 µM; in the data active means inhibition above about 38%;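 further: extracellular domain of Rv3671c used as enzyme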
RecA splice inh: blocks M. tuberculosis RecA intein splicing; 290,000 compounds, 0.75% hits; AID 2221; cell-free RecA intein splicing, fluorescence; inhibition, % (test concentration not listed); P9WHJ3; in the data active means inhibition above about 30%; inconclusive means no clear call, values can overlap the other calls
Target sequence (P9WHJ3 whole entry, looked up, canonical isoform): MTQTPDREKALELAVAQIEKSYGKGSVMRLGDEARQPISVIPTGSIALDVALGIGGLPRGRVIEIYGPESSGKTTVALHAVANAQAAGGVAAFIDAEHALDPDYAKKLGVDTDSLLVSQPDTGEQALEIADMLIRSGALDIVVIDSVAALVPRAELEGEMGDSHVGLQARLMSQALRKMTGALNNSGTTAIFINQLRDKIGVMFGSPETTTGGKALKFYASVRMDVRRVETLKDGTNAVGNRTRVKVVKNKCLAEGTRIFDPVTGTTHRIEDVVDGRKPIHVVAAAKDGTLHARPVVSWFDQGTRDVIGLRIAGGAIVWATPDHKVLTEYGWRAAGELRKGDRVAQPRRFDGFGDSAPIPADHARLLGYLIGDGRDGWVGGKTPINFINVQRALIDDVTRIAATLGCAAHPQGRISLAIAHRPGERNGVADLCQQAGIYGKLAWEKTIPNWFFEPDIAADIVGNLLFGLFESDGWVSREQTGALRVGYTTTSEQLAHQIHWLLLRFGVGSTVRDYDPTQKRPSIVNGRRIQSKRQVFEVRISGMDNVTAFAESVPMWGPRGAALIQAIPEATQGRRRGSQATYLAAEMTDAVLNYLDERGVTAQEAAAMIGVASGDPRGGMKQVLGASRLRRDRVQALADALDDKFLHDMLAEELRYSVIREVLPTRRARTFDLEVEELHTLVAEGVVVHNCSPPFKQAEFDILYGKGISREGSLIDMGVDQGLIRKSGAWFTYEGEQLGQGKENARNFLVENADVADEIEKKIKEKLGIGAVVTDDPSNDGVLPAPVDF
Mtb UGM inh: inhibitors of M. tuberculosis UDP-galactopyranose mutase | inhibition, % at 10 µM | AID 504406 | P9WIQ1 | purified UGM, fluorescence polarization probe displacement | 320,000 compounds, 0.06% hits; in the data active means inhibition above about 10%, passing the limit was not always enough; inconclusive means no clear call, values can overlap the other calls
Mtb bLac sens: beta-lactam sensitization of Mtb H37Rv; AID 434955; 330,000 compounds, 0.27% hits; M. tuberculosis H37Rv growth with meropenem, percent inhibition; inhibition, % at 25 µM;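 further: growth measured after seven days incubation then overnight dye step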
GDH-TPI counter: counter-screen for M. tuberculosis FBA inhibitors: GDH-TPI coupled enzymes; 360,000 compounds, 1.2% hits; AID 588335; GDH-TPI coupled enzyme counterscreen, NADH absorbance; inhibition, % at 4.8 µM; in the data active means inhibition above about 30%
GFP chromophore: counter-screen: blocks GFP chromophore formation. shares compounds with RecA splice inh. cell-free GFP chromophore formation, fluorescence. EC50, µM. 2,100 compounds, 83% hits
A number is an active result; - = inactive; ? = inconclusive; . = not tested or not shown. Unless noted, how the calls were made is not given here.

SMILES | Mtb FBA inh | Rv3671c protease | RecA splice inh | Mtb UGM inh | Mtb bLac sens | GDH-TPI counter | GFP chromophore
CC1(C(=O)NCC2CCCCC2)CCN1C(=O)Cc1ccc(-c2ccccc2)cc1 (stereo unspecified) | - | . | . | . | . | - | .
Cc1ccn2cc(-c3ccc(NS(=O)(=O)c4ccccc4)cc3)nc2c1 | - | - | - | . | - | - | .
CC(C)c1nnc(NC(=O)CCS(=O)(=O)c2nc(-c3cccs3)cc(C(F)(F)F)n2)s1 | - | - | 32 | - | - | - | -
COc1cccc(-n2cnc3scc(-c4cccs4)c3c2=O)c1 | - | - | - | - | - | - | .
COc1cc(/C=C/C(=O)OCC(=O)Nc2ccccc2Sc2ccc(Cl)cc2)ccc1O | - | - | 35.5 | - | - | - | -
O=C(CSc1nccc(=O)[nH]1)NC1CCCCCCC1 | - | - | . | - | - | - | .
COc1ccc(/C(=N/OC(C)=O)c2nccc3cc(OC)c(OC)cc23)cc1OC | - | - | 30.9 | - | - | - | -
CN1CCN(c2ccc([N+](=O)[O-])c3no[n+]([O-])c23)CC1 | - | - | 86.0 | - | - | - | -
O=c1cc(-c2ccc(F)cc2)[nH][nH]1 | - | - | 98 | - | - | - | 2.3
O=C(Nc1cccc(-c2ccc(N3CCOCC3)nn2)c1)c1ccc(F)cc1F | - | - | - | - | - | - | .
O=C1C(=O)c2ccccc2-c2ccccc21 | - | - | 53.5 | - | - | - | 6.94
CCOC(=O)C1=NN(c2ccc(OC)cc2)C2C(=O)N(c3ccccc3OC)C(=O)C12 (stereo unspecified) | - | - | . | - | - | - | .
COc1ccc(C(=O)Nc2ccccc2C(=O)NCc2cccnc2)cc1 | - | - | - | - | ? | - | .
Cc1nn(Cc2ccccc2)c2c1C(c1ccco1)C(C#N)=C(N)O2 (stereo unspecified) | - | - | 54.6 | - | - | - | 23.2
CC(C)(C)c1cc[n+](C2=C([O-])c3ccccc3C(=O)/C2=N\S(=O)(=O)c2ccccc2)cc1 | - | - | 50 | - | - | - | 16
Cc1nn(Cc2ccccc2)c2c1C(c1ccc(Cl)cc1)C(C#N)=C(N)O2 (stereo unspecified) | - | - | 59.9 | - | - | - | 16.2
CCOc1ccc(-c2nnc(NC(=O)COc3ccccc3F)o2)cc1 | - | . | . | . | . | - | .
Cc1cccc2cc(C(c3nnnn3C3CCCC3)N3CCOCC3)c(=O)[nH]c12 (stereo unspecified) | - | - | - | - | - | - | .
COc1ccc(-c2csc(NC(=O)C3CSC4(C)CCC(=O)N34)n2)c(OC)c1 (stereo unspecified) | - | - | - | . | - | - | .
CC(C)[C@H](NC(=O)c1cc2cc(Cl)ccc2n1C)C(=O)N1CCC(C(=O)O)CC1 | - | - | - | - | - | - | .
Nc1cc(N)c(OCC(F)(F)F)cc1OCC(F)(F)F | - | - | 92 | - | - | - | 7.6
CC1(C)CC(=O)C(C2(O)C(=O)NC(=O)NC2=O)=C(O)C1 | - | - | 95 | - | - | - | 2.5
Clc1ccc(CSC(Cn2ccnc2)c2ccc(Cl)cc2Cl)cc1 (stereo unspecified) | - | - | 42 | - | - | - | 23
COc1ccc(Nc2nc(N3CCCCC3)nc3ccccc23)c(OC)c1 | - | - | 93 | - | - | - | -
O=c1cc(-c2ccc(Br)cc2)[nH][nH]1 | - | - | 97 | - | - | - | 3.7
SMILES | Mtb FBA inh | Rv3671c protease | RecA splice inh | Mtb UGM inh | Mtb bLac sens | GDH-TPI counter | GFP chromophore
CC(C)c1c(C(=O)N/N=C/c2cccs2)nnn1-c1nonc1N | - | - | - | - | - | - | .
Cn1c(=O)c([N+](=O)[O-])c(Cl)c2ccccc21 | - | . | 56 | . | . | - | 11
FC(F)(F)c1cc(-c2ccccc2)nc(NCC2CCCO2)n1 (stereo unspecified) | - | - | - | - | - | - | .
CN1CCN(C(c2ccc(Br)cc2)c2cc(Cl)c3cccnc3c2O)CC1 (stereo unspecified) | - | - | 74 | - | - | - | 9.8
C/C(CC(=O)Nc1ccccn1)=N\NC(=O)c1ccccc1 | . | - | - | - | - | . | .
COc1ccc(N2C(=O)C(Cl)=C(N3CCOCC3)C2=O)cc1 | - | - | 74 | - | - | - | 8.7
CC(=O)c1c(C)[nH]c(C(=O)OCc2nnc(-c3ccc([N+](=O)[O-])cc3)o2)c1C | - | - | . | - | - | - | .
O=S(=O)(Nc1cccc(-c2nnco2)c1)c1ccc(Cl)cc1 | - | - | . | - | - | - | .
Cc1cc[n+](C2=C([O-])c3ccccc3C(=O)/C2=N\S(=O)(=O)c2cccs2)cc1C | - | - | 32 | - | - | - | 6.7
COc1ccccc1N=NNc1ccc(S(=O)(=O)NC(C)=O)cc1 | - | . | . | . | . | . | .
COc1ccc(S(=O)(=O)/N=C2\C=C(Nc3ccc(O)cc3)C(=O)c3ccccc32)cc1 | - | - | 93 | - | - | - | 0.34
COc1ccc(C=CC(=O)c2ccc([N+](=O)[O-])cc2)cc1 | - | . | . | . | . | - | .
O=C(c1ccccc1)c1ccc(N2CCN(C(=O)c3ccc(F)cc3F)CC2)c(F)c1 | - | . | . | . | . | - | .
CC(C)[n+]1ccn(C2=C([O-])c3ccccc3C(=O)/C2=N\S(=O)(=O)c2ccccc2)c1 | - | - | 31 | - | - | - | 21
CCCCNC(=O)c1onc(CS(=O)(=O)c2ccccn2)c1C(=O)NCCCC | - | - | . | - | - | - | .
O=C(O)c1cc(-c2cccc3ccccc23)nc2ccccc12 | - | - | - | - | - | - | .
CC(C)NC(=O)N(C)C[C@H]1Oc2ccc(NS(=O)(=O)c3ccc(F)cc3)cc2C(=O)N([C@H](C)CO)C[C@@H]1C | - | - | . | - | - | - | .
COC(=O)c1cccc(-c2ccc(C(c3c(C)[nH][nH]c3=O)c3c(C)[nH][nH]c3=O)o2)c1 | - | - | 100 | - | - | - | 0.54
O=C(CCl)N(c1ccc(Cl)cc1)c1c[nH]c2ccccc12 | - | - | 40 | - | - | - | 2.2
CC[n+]1ccc2cc(OC)c(OC)cc2c1Cc1ccc(OC)c(OC)c1 | - | - | 50.6 | - | - | - | -
CCc1ccc(N2C(=O)C(Cl)=C(N3CCOCC3)C2=O)cc1 | - | - | 78 | - | - | - | 5.3
COc1ccc(-c2cc(C(=O)OCC(=O)N(C)C)c3ccccc3n2)cc1 | - | - | - | - | - | - | .
COc1ccc2nc3cccc(OC)c3nc2c1 | - | - | 45.5 | - | - | - | 24.2
CC(=O)c1ccc(NC(=O)c2ccccc2-c2ccccc2C(=O)O)cc1 | - | - | - | - | - | - | .
Cc1nc(-c2cccs2)sc1C(=O)O | - | - | - | - | - | - | .
